DT40 TDP1 no CPT: qHTS for Inhibitors of human tyrosyl-DNA phosphodiesterase 1 (TDP1): qHTS in cells in absence of CPT | DT40 Tdp1-/- hTDP1 cells, no CPT, ATP luminescence, 48 h | Potency, µM (titrated, usually from 46.2 µM), actives largely listed as inhibitors | 15% of 420,000 active; further: nearly all actives have a fitted effect of over 55% in size
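Stably hTDP1-transfected Tdp1-null chicken DT40 cells were treated with library compounds minus camptothecin and grown for at least 48 hr at 37 °C, after which cellular ATP was quantified by luminescence.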
TDP1 cell CPT: DT40-hTDP1 cell growth loss with CPT; chicken DT40 Tdp1-/-;hTDP1 cells + 20 nM CPT, ATP luminescence, 48 h; Potency, µM (doses to about 46.2 µM), hits mostly inhibitors; 12% of 420,000 active; further: nearly all actives have a fitted effect of over 55% in size
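Chicken DT40 Tdp1-/- cells complemented with human TDP1, 400 cells/well, exposed to compounds plus 20 nM camptothecin for at least 48 h at 37 C; viability read as ATP content by CellTiter-Glo luminescence.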
TDP1 inh: TDP1 (human) enzyme inhibition; Q9NUW8; AID 485290; recombinant TDP1, AlphaScreen DNA substrate cleavage; 0.28% of 350,000 active; Potency, µM (highest dose often 130 µM), hits mostly inhibitors; further: nearly all actives have a fitted effect of over 40% in size
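Recombinant E. coli-expressed Tdp1 (1 nM) preincubated with compound 15 min at RT, then 5'-biotin/3'-phosphotyrosine-FITC DNA substrate (15 nM) added for 5 min. AlphaScreen beads (10 ug/ml) added, 10 min RT; tyrosine-FITC cleavage read as signal loss.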
RORg inh: blocks mouse ROR gamma transcriptional activity. Drosophila S2 Gal4-RORgamma UAS-luciferase reporter, 20 h. P51450. 5.4% of 310,000 active. AID 2551. Potency, µM (doses to about 53.6 µM), actives largely listed as inhibitors; further: nearly all actives have a fitted effect of over 60% in size
Target sequence (P51450 whole entry, looked up, the tested form may be a part): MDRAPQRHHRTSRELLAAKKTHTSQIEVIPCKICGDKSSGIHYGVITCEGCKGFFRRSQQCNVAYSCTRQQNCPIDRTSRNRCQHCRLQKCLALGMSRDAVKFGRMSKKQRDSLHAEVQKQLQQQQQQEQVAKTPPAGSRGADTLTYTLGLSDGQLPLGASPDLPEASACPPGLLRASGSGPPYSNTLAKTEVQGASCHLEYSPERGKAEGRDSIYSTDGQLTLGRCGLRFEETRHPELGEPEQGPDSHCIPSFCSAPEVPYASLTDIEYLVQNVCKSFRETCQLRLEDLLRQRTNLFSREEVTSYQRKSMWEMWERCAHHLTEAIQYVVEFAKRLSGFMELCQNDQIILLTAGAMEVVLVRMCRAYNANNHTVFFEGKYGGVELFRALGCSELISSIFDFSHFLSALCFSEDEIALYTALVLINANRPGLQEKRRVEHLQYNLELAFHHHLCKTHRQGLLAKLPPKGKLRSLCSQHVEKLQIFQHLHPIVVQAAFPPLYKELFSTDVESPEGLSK
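A Gal4/UAS one-hybrid system in insect cells: metallothionein-promoter Gal4–ROR gamma fusion plus Photinus luciferase reporter. Copper sulfate 700 uM final, 20 hr ambient incubation, luminescent detection after 10 min with reagent.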
Gal4-VP16 FLuc: inhibits Gal4-VP16 luciferase reporter, ROR gamma counter-screen | Drosophila S2 Gal4-VP16 UAS-luciferase, luminescence, 20 h | Potency, µM (top dose mostly 53.6 µM), hits mostly inhibitors | 3.5% of 310,000 active;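 further: Gal4-VP16 expression switched on by copper sulfate through the metallothionein promoter; nearly all actives have a fitted effect of over 50% in size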
Hits are given with their value; – = inactive; ? = inconclusive; · = not tested or not shown. Sampled rows, rich in hits. Any-hit rate of the full collection: about 19%. The call rests on the fitted dose curve; in most records, active means well fitted curve in the direction sought with a large enough effect; inconclusive means small, poorly fitted or top-dose-only effect, or another doubt; inactive means no such curve, though single readings can be large; an effect the other way counts as inactive or inconclusive.

SMILES	DT40 TDP1 no CPT	TDP1 cell CPT	TDP1 inh	RORg inh	Gal4-VP16 FLuc
COc1ccccc1C(=O)Nc1nc(-c2ccc(Br)cc2)ns1	?	?	–	·	·
CN(C)S(=O)(=O)c1ccc(C(=O)NCC(=O)Nc2ccc(F)c(F)c2)cc1	–	–	·	–	–
CN1C(=O)NC(c2cccc(F)c2)C2=C1CC(C)(C)CC2=O (stereo not given)	–	–	·	–	–
CCc1nc(SCC(=O)Nc2nccs2)c2oc3ccccc3c2n1	?	?	–	–	?
COc1cccc(/C=C2\Sc3ccc(C(=O)NCc4cccnc4)cc3N(C)C2=O)c1	?	?	–	–	–
CN(C)c1ccc(C(=S)Nc2ccccc2)cc1	16µM	?	–	13µM	?
Cc1ccc(C)c(S(=O)(=O)N2CCN(C(=O)c3cc(S(=O)(=O)NCc4ccccc4)ccc3C)CC2)c1	?	23µM	–	?	–
Cc1c(CC(=O)N2CCCCC2)c(=O)oc2c(C)c3occ(C(C)(C)C)c3cc12	15µM	?	–	·	·
COc1ccc(/C=C/C(=O)Nc2ccccc2C(F)(F)F)cc1OC	–	–	–	–	–
CCSc1nc(O)c(C2OC(=O)c3c2ccc(OC)c3OC)c(=O)n1-c1ccccc1 (stereo not given)	–	–	–	–	–
COc1ccccc1CNC(=O)c1oc2ccc(S(=O)(=O)N3CCCCC3)cc2c1C	7.31µM	6.51µM	–	·	·
NC(=S)NN=C1CSSC1	3.66µM	7.31µM	·	·	·
NC(=O)C1CCN(C(=O)C2CCN(C(=O)Nc3ccccc3)CC2)CC1	–	–	–	·	·
O=C(N/N=C/c1ccccc1O)NC12CC3CC(CC(C3)C1)C2	?	?	·	?	16µM
COc1cccc(C(Nc2ccccc2)c2ccc3ccc(C)nc3c2O)c1 (stereo not given)	5.2µM	5.8µM	·	·	·
Cc1ccccc1C(=O)NCC(=O)Nc1ccc(C)c(S(=O)(=O)N2CCCCCC2)c1	?	?	–	–	–
Cc1ccc(C23CC4CC(CC(CN)(C4)C2)C3)cc1	10µM	6.5µM	–	?	–
C=CC(=O)Nc1cccc(N(C)c2ccnc(Nc3ccc(N4CCN(C)CC4)cc3)n2)c1	5.2µM	?	·	·	·
CC(C)C(=O)c1cn(CC(=O)NCc2ccco2)c2ccccc12	–	?	–	–	–
CCCCOC(=O)/C=C/c1ccc(OC(=O)OC)c(OC(=O)OC)c1	9.2µM	7.31µM	–	–	?
O=C1c2cccc3c([N+](=O)[O-])c(O)cc(c23)C(=O)N1Nc1ccccc1	?	?	–	–	–
COC(=O)CCn1c(C)cc(C(=O)COc2ccccc2C(N)=O)c1C	23µM	21µM	–	–	?
COc1cc(/C=C/C(=O)Nc2cc(C(F)(F)F)ccc2Cl)cc(OC)c1OC	26µM	?	–	?	?
C/C(=N/NC(=O)Cc1cccs1)c1ccco1	23µM	?	–	–	–
COc1ccc(NC(=O)N(Cc2ccc(C)cc2)Cc2ccccn2)c(OC)c1	?	26µM	·	·	·
SMILES	DT40 TDP1 no CPT	TDP1 cell CPT	TDP1 inh	RORg inh	Gal4-VP16 FLuc
COC(=O)N1C(=O)[C@@](c2ccccc2)(C2CCCC2)N1C(=O)OC	16µM	15µM	·	11µM	–
Cc1ccc(S(=O)(=O)NCC(NCc2ccc(F)cc2)c2ccccc2)cc1 (stereo not given)	?	?	–	·	·
Cc1ccc(S(=O)c2ccc([N+](=O)[O-])c3nonc23)cc1 (stereo not given)	3.3µM	2.6µM	·	·	·
COc1ccc(C2=Nn3c(nnc3-c3ccc(OC)cc3)SC2)cc1	1µM	1.8µM	–	?	–
CC(=O)N1N=C(c2ccccc2O)CC1c1cccs1 (stereo not given)	6.5µM	?	·	–	–
Cc1cc(NC(=O)CCC(=O)N(C2CC2)C(C(=O)NC(C)(C)C)c2ccccc2Cl)no1 (stereo not given)	–	–	–	–	–
O=C(NC1CCN(Cc2ccc(F)cc2)CC1)c1ccccc1	–	–	·	–	–
Cc1c(C(=O)N/N=C/c2ccc(Cl)cc2)[nH]c2ccc(Cl)cc12	0.92µM	0.82µM	–	11µM	11µM
CCc1nnc(NC(=O)CSc2nnc(CNc3ccc(OC)cc3)n2CC)s1	–	–	–	–	–
COCCN1C(=O)N(c2cccc(C)c2)C(=O)C1CC(=O)Nc1cc(OC)cc(OC)c1 (stereo not given)	–	–	–	·	·
O=C(COC(=O)c1cnccn1)Nc1cccc(F)c1	–	–	–	·	·
COc1ccccc1CNC(=O)C1CCCN(S(=O)(=O)c2ccc3c(c2)C(C)(C)C(=O)N3C)C1 (stereo not given)	15µM	?	·	–	–
CC1CCN(C(=O)C(=O)c2cn(CC(=O)N3CCCC3)c3ccccc23)CC1	–	–	–	–	–
N#Cc1cccc(NC(=O)c2cc(C3CCCCN3C(=O)CCCc3ccccc3)on2)c1 (stereo not given)	?	23.1µM	·	·	·
COc1cccc(NC(=O)CCC2CCN(C(=O)Cc3cccc(F)c3)CC2)c1	15µM	?	–	–	–
C=CCOn1c(=O)c(-c2cc3ccccc3o2)[n+]([O-])c2ccccc21	18µM	–	–	–	–
C/C(=N\N1CCN(Cc2ccccc2)CC1)c1ccco1	–	–	–	–	?
Cc1cccc(N2CCN(C(=O)c3cccn4c(=O)c5c(C)c(C)sc5nc34)CC2)c1C	?	?	–	–	–
Cc1cccc(NC(=O)c2ccc(NCCO)c([N+](=O)[O-])c2)n1	?	–	–	–	?
CCc1ccc(OCC(=O)N/N=C/c2cc([N+](=O)[O-])ccc2N2CCOCC2)cc1	?	?	–	–	–
C=CCOc1ccc(/C=C2\N=C(C)OC2=O)cc1OC	–	–	–	–	–
CNc1ncncc1-c1ccccc1OC	–	–	28µM	–	–
CCOc1ccc2c(c1)OC(c1ccc(C)cc1)(C(F)(F)F)NC2=O (stereo not given)	1.3µM	1.5µM	·	–	–
O=C(NCc1cccs1)c1ccc2c(c1)sc1nc(-c3ccccc3)cn12	23.1µM	18.4µM	–	·	·
O=C(CCN1CCOCC1)c1ccc(Br)cc1	2.6µM	3.3µM	–	?	13µM
Cc1cc(CNC(=O)[C@]2(C(F)(F)F)C[C@H](CCC3CCCCC3)CCCO2)nn1C	·	·	–	–	–
O=C(NC(=S)Nc1cccc(Cl)c1Cl)C1CC1	?	13µM	–	2.51µM	4.47µM
C[C@H](CO)N1C[C@H](C)[C@@H](CN(C)C)Oc2c(NC(=O)CCCCCC(=O)Nc3ccccc3N)cccc2C1=O	?	18.4µM	–	·	·
Cc1nc2cnc(N(C)C)nc2n(Cc2ccc(F)cc2)c1=O	–	–	·	–	–
NS(=O)(=O)c1cccc(NC(=O)COC(=O)Cn2cnc3ccccc32)c1	–	–	–	–	–
